Here are results for one sequence from article PMC7862700, “An all-to-all approach to the identification of sequence-specific readers for epigenetic DNA modifications on cytosine”.

Holding throughout (assay): DAPPL (digital affinity profiling via proximity ligation, sequencing); 10 mM Tris-HCl pH 7.5, 50 mM NaCl, 1 mM DTT, 4% glycerol, room temperature, 30 min; GST-TFs on glutathione beads, 16-mer random dsDNA library, 0.1% formaldehyde crosslink after washing; high values mean tight binding
One assay deals with T1, FEV (Homo sapiens, UniProt Q99581 1-238).
T1 sequence: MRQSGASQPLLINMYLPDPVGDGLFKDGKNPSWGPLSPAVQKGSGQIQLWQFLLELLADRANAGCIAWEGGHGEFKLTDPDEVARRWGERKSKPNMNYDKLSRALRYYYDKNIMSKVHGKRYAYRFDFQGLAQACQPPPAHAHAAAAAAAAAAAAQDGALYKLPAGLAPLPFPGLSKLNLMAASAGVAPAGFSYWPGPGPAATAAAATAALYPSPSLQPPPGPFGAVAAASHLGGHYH
The settings on record: protein: recombinant; tags: N-terminal GST; dsDNA, one strand shown. The essentials: (§1)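 Human transcription factors fused to GST were expressed in yeast, captured on glutathione beads, given DNA barcodes and pooled with a GST-only negative control. Pools were incubated with 200 nmole of a 16-mer random double-stranded DNA library in Tris/NaCl/DTT/glycerol buffer at room temperature for 30 min. They were then washed, crosslinked with 0.1% formaldehyde, proximity-ligated (BsaI/T4 ligase, 1 h, 37 °C), PCR-amplified and sequenced on an Illumina NextSeq500. Binding signal is each 6-mer's read frequency for a factor divided by its frequency for the GST control.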

The next assay has as its target ETV5 (Homo sapiens, UniProt P41161 1-510). Particulars: protein: recombinant; tags: N-terminal GST; dsDNA, one strand shown. Put shortly:
as §1

Another assay deals with HSF1 (Homo sapiens, UniProt Q00613 1-529). Particulars: protein: recombinant; tags: N-terminal GST; chain copies: 3; dsDNA, one strand shown. Put shortly: as §1
Chain of HSF1 (Q00613 whole entry): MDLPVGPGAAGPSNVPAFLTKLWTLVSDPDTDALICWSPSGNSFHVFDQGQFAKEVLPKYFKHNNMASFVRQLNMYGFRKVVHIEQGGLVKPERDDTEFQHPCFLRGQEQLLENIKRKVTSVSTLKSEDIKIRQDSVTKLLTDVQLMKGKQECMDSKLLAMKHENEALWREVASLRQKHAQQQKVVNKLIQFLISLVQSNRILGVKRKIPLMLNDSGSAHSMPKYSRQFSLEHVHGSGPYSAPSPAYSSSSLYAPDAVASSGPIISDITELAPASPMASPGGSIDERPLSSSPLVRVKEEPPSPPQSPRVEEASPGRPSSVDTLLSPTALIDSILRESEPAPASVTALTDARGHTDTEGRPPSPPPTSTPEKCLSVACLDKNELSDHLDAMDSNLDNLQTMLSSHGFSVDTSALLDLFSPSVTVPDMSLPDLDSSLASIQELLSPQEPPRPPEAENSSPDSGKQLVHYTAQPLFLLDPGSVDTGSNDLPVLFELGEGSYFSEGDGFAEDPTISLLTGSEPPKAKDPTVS
For another assay, the target named is T2, SPIC (Homo sapiens, UniProt Q8N5J4 1-248).
T2 sequence: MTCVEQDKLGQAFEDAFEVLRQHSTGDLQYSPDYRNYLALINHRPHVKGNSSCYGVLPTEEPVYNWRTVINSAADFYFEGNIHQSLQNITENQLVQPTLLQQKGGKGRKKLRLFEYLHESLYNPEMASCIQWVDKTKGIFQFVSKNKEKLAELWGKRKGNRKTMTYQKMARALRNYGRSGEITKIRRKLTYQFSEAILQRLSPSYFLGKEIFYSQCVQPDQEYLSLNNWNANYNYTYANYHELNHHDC
Particulars: protein: recombinant; tags: N-terminal GST; dsDNA, one strand shown. Put shortly:
as §1

The target in another assay is ELF4 (Homo sapiens, UniProt Q99607 1-663). Particulars: protein: recombinant; tags: N-terminal GST; dsDNA, one strand shown. Put shortly: as §1
Chain of ELF4 (Q99607 whole entry): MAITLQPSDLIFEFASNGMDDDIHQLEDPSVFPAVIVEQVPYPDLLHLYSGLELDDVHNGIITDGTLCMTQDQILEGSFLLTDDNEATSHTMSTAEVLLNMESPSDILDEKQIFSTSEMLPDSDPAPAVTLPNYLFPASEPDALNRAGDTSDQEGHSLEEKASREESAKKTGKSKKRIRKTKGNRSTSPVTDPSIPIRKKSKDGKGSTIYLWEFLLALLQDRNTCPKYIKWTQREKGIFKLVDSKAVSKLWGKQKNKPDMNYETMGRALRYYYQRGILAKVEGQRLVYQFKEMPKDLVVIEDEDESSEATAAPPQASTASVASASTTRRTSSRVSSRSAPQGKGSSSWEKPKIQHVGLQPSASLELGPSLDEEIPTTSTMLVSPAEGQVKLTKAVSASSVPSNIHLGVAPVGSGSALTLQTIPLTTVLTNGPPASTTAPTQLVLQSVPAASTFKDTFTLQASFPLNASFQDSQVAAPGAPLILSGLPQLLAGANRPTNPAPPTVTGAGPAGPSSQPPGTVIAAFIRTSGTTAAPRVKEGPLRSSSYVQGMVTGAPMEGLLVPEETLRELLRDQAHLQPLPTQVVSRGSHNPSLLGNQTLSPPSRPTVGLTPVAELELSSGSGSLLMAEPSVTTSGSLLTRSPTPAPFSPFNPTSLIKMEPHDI
The next assay concerns the target T3, ELK4 (Homo sapiens, UniProt P28324-2 1-405).
T3 sequence: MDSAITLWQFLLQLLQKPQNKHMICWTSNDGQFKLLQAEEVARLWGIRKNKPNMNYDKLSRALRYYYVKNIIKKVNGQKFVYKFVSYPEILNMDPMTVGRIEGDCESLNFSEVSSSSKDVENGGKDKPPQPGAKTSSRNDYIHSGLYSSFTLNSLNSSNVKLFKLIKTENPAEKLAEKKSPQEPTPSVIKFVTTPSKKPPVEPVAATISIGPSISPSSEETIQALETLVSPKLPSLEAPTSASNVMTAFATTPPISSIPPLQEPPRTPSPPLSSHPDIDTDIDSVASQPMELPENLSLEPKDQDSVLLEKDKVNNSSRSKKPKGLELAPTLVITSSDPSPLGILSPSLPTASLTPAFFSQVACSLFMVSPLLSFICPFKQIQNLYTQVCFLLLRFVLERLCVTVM
Particulars: protein: recombinant; tags: N-terminal GST; dsDNA, one strand shown. Put shortly:
as §1

Another assay has as its target T4, ETV2 (Homo sapiens, UniProt O00321 1-342).
T4 sequence: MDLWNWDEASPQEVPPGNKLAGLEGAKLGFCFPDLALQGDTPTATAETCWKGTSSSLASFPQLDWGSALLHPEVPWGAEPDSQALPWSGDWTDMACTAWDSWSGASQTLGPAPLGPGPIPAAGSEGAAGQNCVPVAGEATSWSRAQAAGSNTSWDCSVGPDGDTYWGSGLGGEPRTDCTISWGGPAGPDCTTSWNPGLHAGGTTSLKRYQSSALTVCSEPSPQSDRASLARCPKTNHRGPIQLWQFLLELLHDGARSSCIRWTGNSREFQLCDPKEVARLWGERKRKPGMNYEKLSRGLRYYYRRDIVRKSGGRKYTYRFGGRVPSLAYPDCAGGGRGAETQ
Particulars: protein: recombinant; tags: N-terminal GST; dsDNA, one strand shown. Put shortly:
as §1

The next assay deals with T5, ELF3 (Homo sapiens, UniProt P78545 1-371).
T5 sequence: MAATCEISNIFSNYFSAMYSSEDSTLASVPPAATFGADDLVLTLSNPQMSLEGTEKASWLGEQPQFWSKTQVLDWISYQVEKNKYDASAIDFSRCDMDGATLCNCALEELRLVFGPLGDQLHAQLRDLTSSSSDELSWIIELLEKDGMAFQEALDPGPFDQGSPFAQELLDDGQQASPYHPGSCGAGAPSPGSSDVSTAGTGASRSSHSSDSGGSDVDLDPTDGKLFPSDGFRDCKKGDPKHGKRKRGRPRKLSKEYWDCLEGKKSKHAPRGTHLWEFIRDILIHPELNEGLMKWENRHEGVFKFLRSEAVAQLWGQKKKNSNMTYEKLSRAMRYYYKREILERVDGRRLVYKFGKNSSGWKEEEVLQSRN
The settings on record: protein: recombinant; tags: N-terminal GST; dsDNA, one strand shown. The essentials:
as §1

Another assay has as its target CRX (Homo sapiens, UniProt O43186 1-299). Particulars: protein: recombinant; tags: N-terminal GST; dsDNA, one strand shown. The essentials:
as §1

Another assay concerns the target ETV1 (Homo sapiens, UniProt P50549 1-477). Particulars: protein: recombinant; tags: N-terminal GST; dsDNA, one strand shown. The essentials: as §1
Another assay concerns the target T6, ERF (Homo sapiens, UniProt P50548 1-548).
T6 sequence: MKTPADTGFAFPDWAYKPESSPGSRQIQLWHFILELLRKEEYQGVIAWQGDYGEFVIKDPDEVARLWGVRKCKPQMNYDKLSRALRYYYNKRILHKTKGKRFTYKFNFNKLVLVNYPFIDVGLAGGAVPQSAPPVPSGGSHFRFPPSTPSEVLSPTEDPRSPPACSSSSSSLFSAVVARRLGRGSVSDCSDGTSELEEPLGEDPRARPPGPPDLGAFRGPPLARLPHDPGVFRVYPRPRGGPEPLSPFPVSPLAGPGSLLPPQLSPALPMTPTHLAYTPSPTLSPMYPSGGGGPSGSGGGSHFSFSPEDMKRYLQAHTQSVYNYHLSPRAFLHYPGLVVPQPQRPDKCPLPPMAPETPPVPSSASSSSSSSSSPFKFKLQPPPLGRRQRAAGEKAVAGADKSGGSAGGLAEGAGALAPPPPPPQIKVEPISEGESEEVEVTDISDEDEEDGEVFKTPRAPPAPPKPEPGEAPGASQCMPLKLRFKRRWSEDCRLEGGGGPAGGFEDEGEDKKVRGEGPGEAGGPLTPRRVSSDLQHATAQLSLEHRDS
The settings on record: protein: recombinant; tags: N-terminal GST; dsDNA, one strand shown. Put shortly:
as §1

The next assay deals with T7, ETV3L (Homo sapiens, UniProt Q6ZN32 1-361).
T7 sequence: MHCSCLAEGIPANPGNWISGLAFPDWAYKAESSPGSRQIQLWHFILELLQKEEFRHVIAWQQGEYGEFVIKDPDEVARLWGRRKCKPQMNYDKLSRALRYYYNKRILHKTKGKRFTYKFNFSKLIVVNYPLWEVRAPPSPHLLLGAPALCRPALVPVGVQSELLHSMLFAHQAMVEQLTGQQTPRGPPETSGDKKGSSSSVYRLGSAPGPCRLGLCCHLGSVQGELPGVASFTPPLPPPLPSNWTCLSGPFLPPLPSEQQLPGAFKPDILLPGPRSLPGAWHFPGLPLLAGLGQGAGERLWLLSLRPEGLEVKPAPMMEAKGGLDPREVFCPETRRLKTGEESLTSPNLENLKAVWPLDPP
The settings on record: protein: recombinant; tags: N-terminal GST; dsDNA, one strand shown. The essentials:
as §1

The target of a further assay is T8, ETS2 (Homo sapiens, UniProt P15036 1-469).
T8 sequence: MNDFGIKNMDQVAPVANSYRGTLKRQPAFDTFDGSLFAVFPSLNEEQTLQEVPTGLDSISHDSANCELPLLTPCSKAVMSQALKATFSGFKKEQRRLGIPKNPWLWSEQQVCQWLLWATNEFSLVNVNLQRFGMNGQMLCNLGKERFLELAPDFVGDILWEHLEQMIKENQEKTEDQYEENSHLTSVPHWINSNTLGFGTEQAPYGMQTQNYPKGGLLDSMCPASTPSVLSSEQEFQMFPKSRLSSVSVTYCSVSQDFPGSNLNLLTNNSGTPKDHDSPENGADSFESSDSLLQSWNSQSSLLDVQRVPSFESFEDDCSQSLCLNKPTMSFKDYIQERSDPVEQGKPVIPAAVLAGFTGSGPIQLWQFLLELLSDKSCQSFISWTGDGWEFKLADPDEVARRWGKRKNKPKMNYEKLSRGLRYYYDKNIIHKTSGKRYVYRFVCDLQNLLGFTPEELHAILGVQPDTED
The settings on record: protein: recombinant; tags: N-terminal GST; dsDNA, one strand shown. Put shortly:
as §1

A further assay has as its target T9, SPDEF (Homo sapiens, UniProt O95238 1-335).
T9 sequence: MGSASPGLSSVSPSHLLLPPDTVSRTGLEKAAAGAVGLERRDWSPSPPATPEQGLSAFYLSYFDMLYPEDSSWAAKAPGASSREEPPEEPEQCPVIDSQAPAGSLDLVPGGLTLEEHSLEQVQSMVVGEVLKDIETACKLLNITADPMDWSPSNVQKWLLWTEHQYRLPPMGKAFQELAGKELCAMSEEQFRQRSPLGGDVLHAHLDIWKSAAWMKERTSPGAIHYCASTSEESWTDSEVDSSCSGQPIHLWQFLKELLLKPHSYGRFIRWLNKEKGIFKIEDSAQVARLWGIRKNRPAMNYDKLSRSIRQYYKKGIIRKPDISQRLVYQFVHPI
The settings on record: protein: recombinant; tags: N-terminal GST; dsDNA, one strand shown. Put shortly:
as §1

A further assay addresses T10, ETV7 (Homo sapiens, UniProt Q9Y603 1-341).
T10 sequence: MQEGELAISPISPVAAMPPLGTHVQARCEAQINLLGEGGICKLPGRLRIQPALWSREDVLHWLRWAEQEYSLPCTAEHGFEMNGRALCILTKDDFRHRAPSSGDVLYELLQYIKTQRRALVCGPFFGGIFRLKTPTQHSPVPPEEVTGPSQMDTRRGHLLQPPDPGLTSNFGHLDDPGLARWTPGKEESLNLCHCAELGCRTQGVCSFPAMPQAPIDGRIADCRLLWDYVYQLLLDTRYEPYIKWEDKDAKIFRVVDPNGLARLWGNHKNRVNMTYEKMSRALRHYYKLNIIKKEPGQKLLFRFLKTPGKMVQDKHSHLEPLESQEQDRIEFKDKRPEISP
Particulars: protein: recombinant; tags: N-terminal GST; dsDNA, one strand shown. The essentials: as §1

A further assay concerns the target T11, ELF5 (Homo sapiens, UniProt Q9UKW6-2 1-255).
T11 sequence: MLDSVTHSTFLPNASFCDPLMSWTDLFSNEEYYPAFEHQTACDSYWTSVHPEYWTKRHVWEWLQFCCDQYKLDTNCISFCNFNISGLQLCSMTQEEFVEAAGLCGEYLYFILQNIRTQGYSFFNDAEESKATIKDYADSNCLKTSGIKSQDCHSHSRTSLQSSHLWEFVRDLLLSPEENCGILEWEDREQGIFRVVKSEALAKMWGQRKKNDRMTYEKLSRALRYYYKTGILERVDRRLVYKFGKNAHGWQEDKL
Particulars: protein: recombinant; tags: N-terminal GST; dsDNA, one strand shown. Put shortly:
as §1

For a further assay, the target named is T12, ETV3 (Homo sapiens, UniProt P41162-2 1-143).
T12 sequence: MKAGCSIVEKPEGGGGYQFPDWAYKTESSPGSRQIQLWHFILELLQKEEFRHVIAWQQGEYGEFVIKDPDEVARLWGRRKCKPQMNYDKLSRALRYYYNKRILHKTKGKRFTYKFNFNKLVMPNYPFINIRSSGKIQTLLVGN
The settings on record: protein: recombinant; tags: N-terminal GST; dsDNA, one strand shown. The essentials:
as §1

The next assay deals with ETV6 (Homo sapiens, UniProt P41212 1-452). Particulars: protein: recombinant; tags: N-terminal GST; dsDNA, one strand shown. The essentials:
as §1

Chain of ETV6 (P41212 whole entry): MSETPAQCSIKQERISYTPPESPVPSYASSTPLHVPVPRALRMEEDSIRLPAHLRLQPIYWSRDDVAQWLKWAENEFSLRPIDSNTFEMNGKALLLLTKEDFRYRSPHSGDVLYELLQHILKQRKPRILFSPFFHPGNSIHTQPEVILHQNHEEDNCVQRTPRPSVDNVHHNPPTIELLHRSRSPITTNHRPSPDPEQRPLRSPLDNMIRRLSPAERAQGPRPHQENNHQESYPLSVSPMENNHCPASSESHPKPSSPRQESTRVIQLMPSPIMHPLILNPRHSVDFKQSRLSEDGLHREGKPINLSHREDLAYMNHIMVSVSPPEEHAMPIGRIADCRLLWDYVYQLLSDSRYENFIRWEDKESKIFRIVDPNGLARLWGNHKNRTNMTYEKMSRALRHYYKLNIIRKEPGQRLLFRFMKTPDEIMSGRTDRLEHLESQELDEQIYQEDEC
Chain of CRX (O43186 whole entry): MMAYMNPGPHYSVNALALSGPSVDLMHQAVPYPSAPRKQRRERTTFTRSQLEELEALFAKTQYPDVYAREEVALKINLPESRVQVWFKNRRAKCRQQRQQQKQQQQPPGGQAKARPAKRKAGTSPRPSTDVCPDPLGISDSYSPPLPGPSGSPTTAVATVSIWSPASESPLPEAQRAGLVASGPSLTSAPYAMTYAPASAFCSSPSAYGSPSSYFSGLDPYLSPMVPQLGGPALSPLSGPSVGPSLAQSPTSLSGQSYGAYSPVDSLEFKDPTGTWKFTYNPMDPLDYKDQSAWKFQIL
Chain of ETV1 (P50549 whole entry): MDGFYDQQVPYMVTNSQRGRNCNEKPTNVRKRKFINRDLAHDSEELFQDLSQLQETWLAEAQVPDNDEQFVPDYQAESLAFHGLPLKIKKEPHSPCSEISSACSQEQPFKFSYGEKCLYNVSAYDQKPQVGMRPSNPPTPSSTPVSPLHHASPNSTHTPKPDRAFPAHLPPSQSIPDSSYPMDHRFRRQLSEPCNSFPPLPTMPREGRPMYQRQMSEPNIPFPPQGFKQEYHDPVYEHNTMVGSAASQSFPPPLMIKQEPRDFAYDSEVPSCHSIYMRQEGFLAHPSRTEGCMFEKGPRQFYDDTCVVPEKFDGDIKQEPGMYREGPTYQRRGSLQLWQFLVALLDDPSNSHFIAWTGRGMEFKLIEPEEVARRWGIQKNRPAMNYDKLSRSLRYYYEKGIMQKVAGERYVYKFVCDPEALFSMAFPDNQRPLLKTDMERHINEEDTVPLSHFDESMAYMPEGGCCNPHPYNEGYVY
Chain of ETV5 (P41161 whole entry): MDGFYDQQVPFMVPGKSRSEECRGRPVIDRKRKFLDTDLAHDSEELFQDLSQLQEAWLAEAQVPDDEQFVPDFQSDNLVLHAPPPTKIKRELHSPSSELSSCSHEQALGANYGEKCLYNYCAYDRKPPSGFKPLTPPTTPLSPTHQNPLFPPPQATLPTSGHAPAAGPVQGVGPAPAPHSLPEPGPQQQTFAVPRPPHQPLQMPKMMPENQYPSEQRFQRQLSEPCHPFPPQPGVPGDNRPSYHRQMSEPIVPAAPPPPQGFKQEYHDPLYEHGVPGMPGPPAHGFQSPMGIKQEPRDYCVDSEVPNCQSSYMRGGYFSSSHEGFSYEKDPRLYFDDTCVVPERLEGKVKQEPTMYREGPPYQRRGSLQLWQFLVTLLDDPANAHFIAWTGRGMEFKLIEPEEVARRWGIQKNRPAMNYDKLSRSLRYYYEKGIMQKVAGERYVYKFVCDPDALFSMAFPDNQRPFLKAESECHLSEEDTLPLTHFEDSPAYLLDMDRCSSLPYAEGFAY

AGTGCT: the binding signal was 1.4 fold enrichment (6-mer frequency, TF over GST control) with FEV; 1.4 fold enrichment (6-mer frequency, TF over GST control) with ETV5; 1.15 fold enrichment (6-mer frequency, TF over GST control) in the assay with HSF1; 1.67 fold enrichment (6-mer frequency, TF over GST control) with SPIC; 1.33 fold enrichment (6-mer frequency, TF over GST control) in the assay with ELF4; 1.37 fold enrichment (6-mer frequency, TF over GST control) with ELK4. Besides, the binding signal in the assay with ETV2 was 1.42 fold enrichment (6-mer frequency, TF over GST control); with ELF3 it was 1.02 fold enrichment (6-mer frequency, TF over GST control); with CRX it was 1.16 fold enrichment (6-mer frequency, TF over GST control); with ETV1, 1.32 fold enrichment (6-mer frequency, TF over GST control); in the assay with ERF, 1.41 fold enrichment (6-mer frequency, TF over GST control); with ETV3L it was 1.32 fold enrichment (6-mer frequency, TF over GST control). For the same sequence, the binding signal is 1.46 fold enrichment (6-mer frequency, TF over GST control) in the assay with ETS2; 1.33 fold enrichment (6-mer frequency, TF over GST control) with SPDEF; 1.37 fold enrichment (6-mer frequency, TF over GST control) in the assay with ETV7; 1.48 fold enrichment (6-mer frequency, TF over GST control) with ELF5; 1.56 fold enrichment (6-mer frequency, TF over GST control) in the assay with ETV3; 1.52 fold enrichment (6-mer frequency, TF over GST control) with ETV6.
